Laboratory results reported in PubChem BioAssay (NCATS).
Results filed as inconclusive are left out. Calls of active or inactive are those of the source. Unless noted, calls come from the whole dose curve; as a rule, active = well fitted curve in either direction with a large enough effect (not every such curve was filed as active); inconclusive = small, poorly fitted or top-dose-only effect, or another doubt; inactive = flat fitted curve, though single readings scatter.

Experiments:
[1] = molecular target: Lysosomal acid glucosylceramidase (Homo sapiens) (UniProt P04062); assay: Glucocerebrosidase-p2 (AID 348; in the data active = potency below about 10 µM; note: potency is the fitted concentration of half-maximal effect); conditions: purified GBA, blue fluorogenic substrate, 40 min
Chain of Lysosomal acid glucosylceramidase (Homo sapiens) (P04062 whole entry, looked up): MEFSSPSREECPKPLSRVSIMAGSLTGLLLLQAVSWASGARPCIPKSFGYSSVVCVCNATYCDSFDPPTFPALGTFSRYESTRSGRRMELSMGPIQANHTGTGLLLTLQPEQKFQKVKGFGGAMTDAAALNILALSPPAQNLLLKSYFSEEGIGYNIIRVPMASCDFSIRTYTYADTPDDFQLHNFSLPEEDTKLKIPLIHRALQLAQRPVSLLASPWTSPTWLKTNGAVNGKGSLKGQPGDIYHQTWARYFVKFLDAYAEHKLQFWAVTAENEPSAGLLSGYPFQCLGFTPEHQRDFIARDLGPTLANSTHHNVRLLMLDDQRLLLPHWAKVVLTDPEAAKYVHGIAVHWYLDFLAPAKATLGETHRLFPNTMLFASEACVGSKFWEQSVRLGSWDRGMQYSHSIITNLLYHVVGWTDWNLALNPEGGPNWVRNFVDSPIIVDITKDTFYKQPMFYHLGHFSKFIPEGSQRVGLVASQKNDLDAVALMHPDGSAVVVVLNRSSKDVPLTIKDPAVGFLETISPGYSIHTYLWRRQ
Summary of the method: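 Compounds titrated from 0.6 nM upwards against 0.2 nM enzyme in pH 5.9 citric acid/KH2PO4, taurocholate, tween-20; blue fluorogenic substrate 80 uM, 40 min room temperature, stopped and read Ex 365/Em 440 for AC50.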

[2] = AP1 Signaling Pathway (AID 357); conditions: ME-180 AP-1-bla reporter, EGF-induced, beta-lactamase ratio, 5 h; at 7.69 µM (top of the series) unless noted;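 note: ME-180 reporter cells stimulated with EGF at its EC50 level; % is set by controls: 0 for no effect and ±100 for the full control effect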
Summary of the method: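 In this screen, ME-180 cells in Opti-MEM with 0.5% dialyzed FBS received EC50 EGF and compound titrations for 5 h. AP-1 reporter beta-lactamase was detected via CCF4 ratio, giving AC50 for positive and negative modulators.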

[3] = NFAT Signaling Pathway (AID 444); conditions: Jurkat NFAT-bla M1, carbachol, beta-lactamase ratio, 5 h; at 7.69 µM (top of the series) unless noted;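 note: carbachol stimulus at about its EC50 of 1 µM final; % is set by controls: 0 for no effect and ±100 for the full control effect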
Summary of the method: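 Jurkat cells carrying an NFAT-driven β-lactamase reporter and co-transfected muscarinic M1 receptor were treated with compound plus carbachol (1 uM final, an EC50 level) for 5 h at 37 °C. CCF4 loading followed for 1 h at RT; 460/530 nm ratio gave %activity.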

[4] = Stat Signaling Pathway (AID 446); conditions: ME-180 SIE beta-lactamase reporter, IL-6 stimulated, 5 h; at 7.69 µM (top of the series) unless noted;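 note: ME-180 cervical cancer cells given 40 pM IL-6 alongside compound; SIE-controlled beta-lactamase reporter measured as 460/530 nm FRET emission ratio; % is set by controls: 0 for no effect and ±100 for the full control effect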
Summary of the method: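 ME-180 SIE-bla cells; overnight plating; cpd + IL-6 40 pM, 5 h, 37 C; LiveBLAzer 2.5 h RT; 460/530 nm emission ratio. Normalized to 300 pM IL-6 and 125 nM JAK inhibitor controls.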

[5] = molecular target: Glucocorticoid receptor (Homo sapiens) (UniProt P04150); assay: GR-GFP Redistribution (AID 450;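 active = compounds whose dose series gives a full or clear partial fitted curve of increased nuclear translocation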; note: potency is the fitted concentration of half-maximal effect); conditions: U2OS GR-GFP nuclear translocation, laser cytometry, 2 h
Chain of Glucocorticoid receptor (Homo sapiens) (P04150 whole entry, looked up, the tested form may be a part): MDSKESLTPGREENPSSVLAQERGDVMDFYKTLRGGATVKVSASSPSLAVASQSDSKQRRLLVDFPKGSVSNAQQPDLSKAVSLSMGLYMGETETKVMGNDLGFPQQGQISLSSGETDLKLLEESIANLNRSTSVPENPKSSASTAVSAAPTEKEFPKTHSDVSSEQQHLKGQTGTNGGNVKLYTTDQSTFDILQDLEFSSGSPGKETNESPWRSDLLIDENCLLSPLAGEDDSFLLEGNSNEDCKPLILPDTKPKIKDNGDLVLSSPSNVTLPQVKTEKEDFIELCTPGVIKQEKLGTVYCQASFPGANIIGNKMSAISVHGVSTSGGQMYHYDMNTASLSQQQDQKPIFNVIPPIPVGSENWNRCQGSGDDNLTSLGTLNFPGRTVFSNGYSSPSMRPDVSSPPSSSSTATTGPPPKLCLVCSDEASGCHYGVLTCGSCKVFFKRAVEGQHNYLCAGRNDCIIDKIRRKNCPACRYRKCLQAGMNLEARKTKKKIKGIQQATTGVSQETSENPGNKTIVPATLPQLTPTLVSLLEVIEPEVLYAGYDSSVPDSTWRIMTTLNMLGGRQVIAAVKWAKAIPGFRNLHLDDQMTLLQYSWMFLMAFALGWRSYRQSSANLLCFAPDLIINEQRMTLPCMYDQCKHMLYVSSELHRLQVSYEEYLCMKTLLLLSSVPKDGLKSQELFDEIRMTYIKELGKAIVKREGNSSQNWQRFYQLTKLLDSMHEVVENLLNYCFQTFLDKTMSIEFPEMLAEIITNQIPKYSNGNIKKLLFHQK

[6] = molecular target: Glucocorticoid receptor (Homo sapiens) (UniProt P04150); assay: GR-EFC Redistribution (AID 451; calls by dose curve; note: potency is the fitted concentration of half-maximal effect); conditions: CHO-K1 GR-EFC translocation, beta-gal luminescence, 2 h
Summary of the method: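 CHO-K1 cells stably expressing nuclear-localized β-gal enzyme acceptor and GR fused C-terminally to the enzyme donor fragment; ligand-driven nuclear translocation restores β-gal by complementation. Compounds titrated up to 46 uM final, 2 h at 37 °C; luminescence read.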

[7] = molecular target: Mitogen-activated protein kinase 10 (Mus musculus) (UniProt Q61831); assay: JNK3 AlphaScreen Assay (AID 530); conditions: JNK3 lysate, c-Jun phosphorylation; series mostly up to 11.4 µM;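 note: kinase came from lysate of stimulated human HepG2 cells; signal reports phosphorylation of biotinylated GST-cJun 1-79 at Ser73 with 10 µM ATP; % is set by controls: 0 for no effect and ±100 for the full control effect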
Summary of the method: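 JNK3 came from HepG2 lysates pre-activated with IL-1beta and TNF-alpha and phosphorylated biotinylated GST-cJun (1-79) at 10 uM ATP, pH 7.6, room temperature. Compounds were titrated. AlphaScreen signal used anti-phospho-cJun (Ser73) antibody.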

[8] = molecular target: 3',5'-cyclic-AMP phosphodiesterase 4B (Homo sapiens) (UniProt Q07343); assay: qHTS Assay for Inhibitors of PDE-IV (AID 607; active = well fitted activation curve with a large enough effect in the main read-out, with a control signal flat, not every such curve was filed as active; note: % of control where 0% means no effect); conditions: HEK293 ACTOne CNG channel cells, membrane potential fluorescence; series mostly up to 22.9 µM
Chain of 3',5'-cyclic-AMP phosphodiesterase 4B (Homo sapiens) (Q07343 whole entry, looked up): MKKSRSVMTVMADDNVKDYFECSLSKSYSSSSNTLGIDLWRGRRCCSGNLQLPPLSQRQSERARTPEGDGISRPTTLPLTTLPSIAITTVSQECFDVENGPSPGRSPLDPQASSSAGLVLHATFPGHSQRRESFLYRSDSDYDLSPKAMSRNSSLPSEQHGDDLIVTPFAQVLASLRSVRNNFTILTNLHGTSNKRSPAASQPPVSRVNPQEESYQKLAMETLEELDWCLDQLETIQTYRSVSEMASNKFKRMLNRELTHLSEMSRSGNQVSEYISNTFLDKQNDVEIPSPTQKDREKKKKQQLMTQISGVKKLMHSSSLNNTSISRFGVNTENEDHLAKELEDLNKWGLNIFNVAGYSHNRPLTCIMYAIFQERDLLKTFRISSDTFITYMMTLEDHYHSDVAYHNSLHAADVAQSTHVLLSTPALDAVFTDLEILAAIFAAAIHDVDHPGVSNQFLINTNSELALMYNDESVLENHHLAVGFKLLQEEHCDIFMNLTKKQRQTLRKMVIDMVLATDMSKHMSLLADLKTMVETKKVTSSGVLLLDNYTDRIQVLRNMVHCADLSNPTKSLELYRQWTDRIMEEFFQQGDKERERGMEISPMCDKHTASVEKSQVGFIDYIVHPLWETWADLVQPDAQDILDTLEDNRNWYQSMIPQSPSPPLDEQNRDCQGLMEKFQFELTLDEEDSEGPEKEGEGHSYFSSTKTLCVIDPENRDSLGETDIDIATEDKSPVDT
Summary of the method: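 ACTOne HEK293 cells carry a modified cAMP-gated CNG channel and express endogenous PDE4; plated 1000 cells/well, compounds up to 22.9 uM final. Membrane-potential dye fluorescence (ex 535/em 590) was read; parental cells received 10 uM forskolin + 100 uM RO 20-1724.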

[N-]=[N+]=CC(=O)COC(=O)c1ccccc1
inactive: Potency [1] > 11.4 µM | activity change, negative = inhibition [2] 9.2% | activity change, negative = inhibition [3] 16.5% | activity, negative = inhibition [4] -0.859% | Potency [5] > 46 µM | Potency [6] > 9.22 µM | Potency [7] | Potency [8]

COC(=O)c1cc(=O)[nH]c(=O)[nH]1
inactive: Potency [1] > 11.4 µM | activity change, negative = inhibition [2] 9.08% | activity change, negative = inhibition [3] 1.11% | activity, negative = inhibition [4] -3.43% | Potency [5] > 46 µM | Potency [6] > 9.22 µM | Potency [7] | Potency [8]

O=S1(=O)CCN(Cc2ccccn2)CC1
inactive: Potency [1] > 11.4 µM | activity change, negative = inhibition [2] 0.374% | activity change, negative = inhibition [3] 13% | activity, negative = inhibition [4] -10.3% | Potency [5] > 46 µM | Potency [6] > 9.22 µM | Potency [7] | Potency [8]

CN(C)CCSS(=O)(=O)O
inactive: Potency [1] > 11.4 µM | activity change, negative = inhibition [2] 6.2% | activity change, negative = inhibition [3] 5.08% | activity, negative = inhibition [4] -1.46% | Potency [5] > 46 µM | Potency [6] > 9.22 µM | Potency [7] | Potency [8]

O=C(O)CCCN1CCCCC1
inactive: Potency [1] > 11.4 µM | activity change, negative = inhibition [2] 9.35% | activity change, negative = inhibition [3] 1.19% | activity, negative = inhibition [4] 9.26% | Potency [5] > 46 µM | Potency [6] > 9.22 µM | Potency [7] | Potency [8]

O=C1c2ccccc2C(=O)N1C[C@]1(C(=O)O)NCCS1(=O)=O
inactive: Potency [1] > 11.4 µM | activity change, negative = inhibition [2] -0.765% | activity change, negative = inhibition [3] 7.39% | activity, negative = inhibition [4] -1.43% | Potency [5] > 46 µM | Potency [6] > 9.22 µM | Potency [7] | Potency [8]

Nc1nc(N)nc(CC(=O)O)n1
inactive: Potency [1] > 11.4 µM | activity change, negative = inhibition [2] 5.1% | activity change, negative = inhibition [3] 15.8% | activity, negative = inhibition [4] 0.411% | Potency [5] > 46 µM | Potency [6] > 9.22 µM | Potency [7] | Potency [8]

CCSCCCC(=O)O
inactive: Potency [1] > 11.4 µM | activity change, negative = inhibition [2] -6.6% | activity change, negative = inhibition [3] 2.17% | activity, negative = inhibition [4] 8.19% | Potency [5] > 46 µM | Potency [6] > 9.22 µM | Potency [7] | Potency [8]

CCOC(=O)c1c(O)[nH]c(=O)c(CC)c1C
inactive: Potency [1] > 11.4 µM | activity change, negative = inhibition [2] -5.14% | activity change, negative = inhibition [3] -3.29% | activity, negative = inhibition [4] 13.4% | Potency [5] > 46 µM | Potency [6] > 9.22 µM | Potency [7] | Potency [8]

CC(C)(CCC(C)(C)c1ccccc1)c1ccccc1
inactive: Potency [1] > 11.4 µM | activity change, negative = inhibition [2] -0.999% | activity change, negative = inhibition [3] 5.11% | activity, negative = inhibition [4] -2.84% | Potency [5] > 46 µM | Potency [6] > 9.22 µM | Potency [7] | Potency [8]

Cc1nc(N)nc2ccccc12
inactive: Potency [1] > 11.4 µM | activity change, negative = inhibition [2] -0.162% | activity change, negative = inhibition [3] 0.491% | activity, negative = inhibition [4] 2.21% | Potency [5] > 46 µM | Potency [6] > 9.22 µM | Potency [7] | Potency [8]

O=C(Nc1c[nH]c(=O)[nH]c1=O)Oc1ccccc1
inactive: Potency [1] > 11.4 µM | activity change, negative = inhibition [2] 1.22% | activity change, negative = inhibition [3] 2.28% | activity, negative = inhibition [4] -1.82% | Potency [5] > 46 µM | Potency [6] > 9.22 µM | Potency [7] | Potency [8]

CC(CO)(CO)Nc1ncnc2ccccc12
inactive: Potency [1] > 11.4 µM | activity change, negative = inhibition [2] 4.46% | activity change, negative = inhibition [3] 9.62% | activity, negative = inhibition [4] 12.4% | Potency [5] > 46 µM | Potency [6] > 9.22 µM | Potency [7] | Potency [8]

CC(C)CCNc1ncnc2[nH]ncc12
inactive: Potency [1] > 11.4 µM | activity change, negative = inhibition [2] 6.28% | activity change, negative = inhibition [3] -25.7% | activity, negative = inhibition [4] -5.65% | Potency [5] > 46 µM | Potency [6] > 9.22 µM | Potency [7] | Potency [8]

O=C(O)C/C=C\CC(=O)O
inactive: Potency [1] > 11.4 µM | activity change, negative = inhibition [2] -4.27% | activity change, negative = inhibition [3] 2.57% | activity, negative = inhibition [4] 1.96% | Potency [5] > 46 µM | Potency [6] > 9.22 µM | Potency [7] | Potency [8]

O=C1CSC(=S)N1/N=C\c1ccc(Cl)c([N+](=O)[O-])c1
inactive: Potency [1] > 11.4 µM | activity change, negative = inhibition [2] 1.11% | activity change, negative = inhibition [3] 6.49% | activity, negative = inhibition [4] 1.79% | Potency [5] > 46 µM | Potency [6] > 9.22 µM | Potency [7] | Potency [8]

NC(=O)/N=C(\N)NC(=O)c1ccccc1
inactive: Potency [1] > 11.4 µM | activity change, negative = inhibition [2] -2.56% | activity change, negative = inhibition [3] 8.99% | activity, negative = inhibition [4] 2.37% | Potency [5] > 46 µM | Potency [6] > 9.22 µM | Potency [7] | Potency [8]

CN(C)Cc1cc(C(C)(C)C)cc(CN(C)C)c1O
inactive: Potency [1] > 11.4 µM | activity change, negative = inhibition [2] 12.4% | activity change, negative = inhibition [3] 3.21% | activity, negative = inhibition [4] -1.5% | Potency [5] > 46 µM | Potency [6] > 9.22 µM | Potency [7] | Potency [8]
